Screens: PubChem, PCMD
C1s block: blocks human complement C1s protease activity; P09871; purified C1s, fluorogenic AMC substrate, pooled mixtures; mean inhibition % of two 10-compound mixtures (hits give high values), % at 5 µM (by protocol); 0.16% of 62,000 active;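 active means inhibition above 20% in each of the two 10-compound mixture wells holding the compound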;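 further: 0% = enzyme wells lacking compound mixture and 100% = no-enzyme blank wells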
Target sequence (P09871 16-437 limits assumed): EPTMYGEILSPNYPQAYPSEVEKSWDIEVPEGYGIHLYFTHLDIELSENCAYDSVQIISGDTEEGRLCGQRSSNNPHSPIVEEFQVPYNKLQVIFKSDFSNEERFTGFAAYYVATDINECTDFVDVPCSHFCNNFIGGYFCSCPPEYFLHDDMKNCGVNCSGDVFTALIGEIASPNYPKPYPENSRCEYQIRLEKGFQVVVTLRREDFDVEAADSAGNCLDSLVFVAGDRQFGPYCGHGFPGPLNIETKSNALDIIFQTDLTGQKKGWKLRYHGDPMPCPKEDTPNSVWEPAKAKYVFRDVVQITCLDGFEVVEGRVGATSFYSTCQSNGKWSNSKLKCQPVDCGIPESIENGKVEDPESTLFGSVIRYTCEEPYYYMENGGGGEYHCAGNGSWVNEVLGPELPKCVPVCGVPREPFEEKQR
Target sequence (P09871 438-688 limits assumed): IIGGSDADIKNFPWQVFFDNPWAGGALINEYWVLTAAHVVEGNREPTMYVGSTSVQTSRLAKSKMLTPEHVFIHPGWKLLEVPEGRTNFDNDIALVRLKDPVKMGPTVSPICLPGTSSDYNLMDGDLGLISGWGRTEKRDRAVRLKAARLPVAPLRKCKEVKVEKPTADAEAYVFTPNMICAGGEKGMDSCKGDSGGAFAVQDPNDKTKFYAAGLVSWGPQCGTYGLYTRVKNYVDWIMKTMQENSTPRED
CatB block: blocks human cathepsin B protease activity; purified cathepsin B, fluorogenic substrate, fluorescence; inhibition, %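 (tested at 10 µM)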; 0.1% of 63,000 active; in the data active means inhibition above about 21%;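 further: 0% = enzyme with no compound and 100% = no enzyme blank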
CatB mixtures: human cathepsin B inhibition by mixtures; Purified cathepsin B, AMC dipeptide fluorescence, compound mixtures; inhibition, %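 (ten-compound pools at 5 µM per compound and 50 µM total)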; 0.06% of 62,000 active; in the data active means inhibition above about 22%, passing the limit was not always enough;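 further: 0% = enzyme without compound and 100% = no enzyme blank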
CatS block: inhibitors of human cathepsin S. P25774. recombinant cathepsin S, AMC dipeptide fluorescence, pooled mixtures. inhibition, %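 (tested at 5 µM per compound within 10-compound mixtures)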. 0.06% of 62,000 active. AID 501; in the data active means inhibition above about 32%, passing the limit was not always enough;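 further: 0% = enzyme without compound and 100% = blank without enzyme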
CatL inh: inhibitors of human cathepsin L. inhibition, %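 (tested at 10 µM)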. AID 460. 0.17% of 58,000 active. purified cathepsin L, fluorogenic substrate, fluorescence; in the data active means inhibition above about 45%;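 further: 0% = enzyme with no compound and 100% = no enzyme blank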
CatG inh: cathepsin G (human) inhibition. P08311. purified enzyme, AMC-tetrapeptide fluorescence, pooled mixtures. inhibition, % at 5 µM (by protocol). 0.2% of 62,000 active;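 active means inhibition above 20% in each of the two mixture wells holding the compound; inactive means inhibition of 20% or less in either well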;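 further: 0% = enzyme control without mixture and 100% = blank lacking enzyme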
Starred values were filed as active, the others as inactive; x = not tested or not shown. Shown are actives, neighbours in structure and some others; about 0.58% of the full set was active somewhere.

SMILES | C1s block | CatB block | CatB mixtures | CatS block | CatL inh | CatG inh
Cc1occc1C(=O)n1nnc2ccccc21 | -18.7 | 10.7 | -2.7 | 7.4 | 24.1 | 9.9
Cc1noc(/C=C/N(C)C)c1S(=O)(=O)N1CCN(c2ccccc2)CC1 | 27.2 | 1.6 | 0.1 | -2.5 | 53.4* | 6.7
CCc1nc2ccccc2n(CC)c1=O | -22.9 | 3.0 | -4.7 | 4.9 | 7.4 | -0.5
CCCCNC(=O)c1cn(C)c2ccc(S(=O)(=O)N3CCOCC3)cc2c1=O | 4.3 | -8.7 | 2.7 | 2.4 | -8.4 | -0.3
Cc1cc(SCC#N)n2nc(C)c(-c3ccccc3)c2n1 | 2.2 | 1.4 | -2.9 | 0.6 | 47.6* | 4.0
Cc1ccsc1/C=c1\sc2ncnn2c1=O | 10.9 | 1.6 | 4.8 | -7.5 | -7.9 | 42.8*
CCn1c(=O)c(C(C)=O)nc2ccccc21 | 21.7* | -3.9 | 3.8 | -0.2 | 2.4 | 14.8
CCC(=O)Nc1cccc(-c2nc3ccccc3c(=O)o2)c1 | 37.4* | 1.0 | 4.0 | -0.8 | 0.9 | 59.0*
CCc1nc(SCc2ccc(C(=O)OC)o2)c2c(=O)n(C)c(=O)n(C)c2n1 | 9.0 | -0.1 | 4.0 | 4.7 | x | 10.4
CC(=O)Nc1cccc(-c2nc3ccccc3c(=O)o2)c1 | 22.1 | 0.8 | -3.1 | -1.8 | -10.0 | 64.5*
Cc1ccc(NC(=O)Cc2nn(C)c(=O)c3ccccc23)cc1F | 22.9 | 6.4 | 5.7 | 13.4 | 18.8 | 20.6*
O=c1/c(=C/c2cccc3ccccc23)sc2ncnn12 | -36.1 | 5.0 | 0.4 | 15.0 | 14.9 | -8.1
Cc1ccc(C2NC(=O)c3c(sc4c3CCN(C)C4)N2)s1 (stereo not given) | 7.7 | 1.8 | -0.4 | -3.3 | 55.0* | 7.0
Cc1ccc2c(C(=O)CN3CCCCC3CCO)c(C)[nH]c2c1 (stereo not given) | 1.1 | 3.9 | 29.5* | 21.3 | -3.5 | 0.6
COc1ccc(-n2nc3c(c2NC(=O)c2cc4ccccc4oc2=O)CS(=O)(=O)C3)cc1 | -41.1 | -0.8 | 5.8 | 5.8 | 10.8 | -3.1
CCSc1ccccc1C(=O)n1nnc2ccccc21 | 38.7* | 32.2* | 29.7* | -5.6 | 2.6 | 35.2*
CCn1c(SCC(=O)c2c(N)n(C)c(=O)n(C)c2=O)nc2sc(C)c(C)c2c1=O | 33.4* | -0.7 | 30.2 | 15.6 | 16.6 | 4.5
O=C1CC(c2ccco2)Cc2nc(N3CCc4ccccc4C3)ncc21 (stereo not given) | 6.0 | 21.2* | 3.8 | -5.7 | 14.0 | 9.5
